Data on 40 compounds can be found in PubChem BioAssay (EPA / NIEHS).

A short description of experiment [1]: CEETOX_H295R_MTT_cell_viability: Viability Assessment in the CeeTox HT-H295R MTT Assay (AID 2283718; active = hit-call score of the fitted dose curve at least 0.9, where 1 is the maximum; inactive = score below 0.9). The method in brief: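 H295R cells prestimulated 48 h with 10 uM forskolin, then exposed 48 h to test chemical (0.1% DMSO final). Viability by MTT (0.5 mg/ml, 4 h, 37 C), absorbance 570/650 nm; percent change versus DMSO, bidirectional fit.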
The nature of experiment [2]: Tanguay_ZF_120hpf_ActivityScore_legacy: (Legacy) Oregon State University Tanguay Lab 120 Hour Post-fertilization zebrafish Assay Score for Activity (AID 2283742).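 As to AC50: dechorionated Tropical 5D wild-type zebrafish embryos held singly per well; static exposure from 6 hpf until 120 hpf at 28 °C.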 The method in brief:
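In this whole-embryo screen, dechorionated zebrafish were exposed from 6 hpf until 120 hpf at 28C under a 0.64% DMSO vehicle. Developmental malformations and death were recorded by brightfield microscopy as binary endpoints.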

Experiment [3] has as its target Luciferin 4-monooxygenase (Photinus pyralis) (UniProt P08659). Kind of experiment: CCTE_Simmons_QuantiLum_inhib_2: CCTE's Firefly Luciferase Inhibition Assay, Simmons Lab (AID 2283767).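 As to AC50: potency for inhibitors that lower luciferase luminescence relative to DMSO.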 Summed up: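 Eight test concentrations, 5 nM up to 87.5 uM final, preincubated 30min at 37C in the dark with purified luciferase (0.5% DMSO final). Detection reagent (150uM D-luciferin, 147uM dATP, 75uM CoA, pH 7.8) injected per well before kinetic luminescence read; three replicates.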

The nature of experiment [4]: ACEA_AR_agonist_AUC_viability: ACEA Biosciences xCELLigence Real-Time Cell Analysis on Androgen Receptor Agonism for Viability (AID 2283775).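 As to AC50: viability read 80 hours after compound addition.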 The method in brief: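 22Rv1 cells; impedance growth kinetics; 8-pt 1:4 dilutions from 100 uM top final, ≤0.5% DMSO; n = 2; 80 h read; AUC viability, loss-of-signal vs DMSO.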
Experiment [5] can be described thus: ACEA_AR_antagonist_AUC_viability: ACEA Biosciences xCELLigence Real-Time Cell Analysis on Androgen Receptor Antagonism for Viability (AID 2283776).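 Also: 22Rv1 human prostate cancer cells growing on impedance electrode plates; area under impedance growth curve at 80 h after dosing as viability; hits lower the growth signal relative to DMSO meaning cytotoxicity.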 The method in brief:
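Viability endpoint from label-free cell-index monitoring: 22Rv1 cultures treated with an eight-point 1:4 dilution series starting at 100 uM final, AUC at 80 h fitted against DMSO.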

For experiment [6], the system named is zebrafish Androgen Receptor (AR), gene 100005148. In words: ATG_zfAR_XSP1: Attagene TRANS-FACTORIAL Multi-Species (XSP1) HepG2 Assay for zebrafish Androgen Receptor (AR) (AID 2283771). The method in brief: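 Gain-of-signal versus DMSO was measured as reporter transcripts quantified by RT-PCR, fluorescent labelling and capillary electrophoresis after 24 h chemical exposure. The cells were HepG2 expressing a chimeric zebrafish AR-GAL4, co-stimulated with 3 nM 6-alpha-fluorotestosterone.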

The target of experiment [7] is zebrafish Estrogen Receptor (ESR1), esr1 (gene 259252) (UniProt P57717). In words: ATG_zfER1_XSP1: Attagene TRANS-FACTORIAL Multi-Species (XSP1) HepG2 Assay for zebrafish Estrogen Receptor (ESR1) (AID 2283772). The method in brief: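 Reporter mRNA induction, gauged via RT-PCR/capillary electrophoresis fluorescence relative to DMSO controls, in HepG2 cells transiently carrying GAL4-UAS reporter units; 24 h dosing.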
Sequence of zebrafish Estrogen Receptor (ESR1), esr1 (gene 259252) (P57717 whole entry, looked up, the tested form may be a part): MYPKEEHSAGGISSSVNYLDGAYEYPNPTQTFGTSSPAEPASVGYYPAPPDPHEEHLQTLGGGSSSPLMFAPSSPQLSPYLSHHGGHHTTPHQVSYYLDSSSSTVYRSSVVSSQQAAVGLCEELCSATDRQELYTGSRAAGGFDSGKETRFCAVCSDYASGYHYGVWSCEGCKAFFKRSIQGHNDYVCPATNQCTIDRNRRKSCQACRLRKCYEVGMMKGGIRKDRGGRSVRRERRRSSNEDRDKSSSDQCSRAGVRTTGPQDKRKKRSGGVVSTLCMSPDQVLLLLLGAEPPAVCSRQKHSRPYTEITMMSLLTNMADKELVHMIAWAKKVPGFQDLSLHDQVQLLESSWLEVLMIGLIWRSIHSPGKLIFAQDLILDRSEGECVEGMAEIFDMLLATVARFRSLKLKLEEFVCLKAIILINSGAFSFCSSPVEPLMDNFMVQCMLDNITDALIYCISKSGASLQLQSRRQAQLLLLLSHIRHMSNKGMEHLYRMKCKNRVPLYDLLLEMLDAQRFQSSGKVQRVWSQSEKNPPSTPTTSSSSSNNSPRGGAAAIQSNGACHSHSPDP

Experiment [8] has as its system zebrafish Estrogen Receptor (ESR2B), gene 317733. Kind of experiment: ATG_zfER2b_XSP1: Attagene TRANS-FACTORIAL Multi-Species (XSP1) HepG2 Assay for zebrafish Estrogen Receptor (ESR2B) (AID 2283773). Summed up:
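Human hepatoma HepG2, transiently transfected with multi-reporter units; exogenous zebrafish ESR2B-Gal4 activity measured. Exposure 24 h alongside 3 nM 6-alpha-fluorotestosterone to partly stimulate AR.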

The test system of experiment [9] is frog Estrogen Receptor (ESR2), gene 100174814. In words: ATG_frER2_XSP1: Attagene TRANS-FACTORIAL Multi-Species (XSP1) HepG2 Assay for frog Estrogen Receptor (ESR2) (AID 2283774). Summed up: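 Multiplexed TRANS-format reporter assay in human hepatoma HepG2: chimeric nuclear receptor-Gal4 activity reported as mRNA induction at 24 h, detected by fluorescent RT-PCR products on capillary electrophoresis and fitted upward from DMSO baseline.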

Experiment [10] concerns frog Estrogen Receptor (ESR1), gene 398734. Kind of experiment: ATG_frER1_XSP1: Attagene TRANS-FACTORIAL Multi-Species (XSP1) HepG2 Assay for frog Estrogen Receptor (ESR1) (AID 2283777). Summed up:
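After transient transfection and 24 h compound treatment, total RNA from HepG2 cells was reverse-transcribed, amplified, FAM-labeled and resolved by capillary electrophoresis. Signal increases were fitted against DMSO controls.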

The test system of experiment [11] is zebrafish Estrogen Receptor (ESR2A), gene 317734. Kind of experiment: ATG_zfER2a_XSP1: Attagene TRANS-FACTORIAL Multi-Species (XSP1) HepG2 Assay for zebrafish Estrogen Receptor (ESR2A) (AID 2283778). Summed up:
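Gain-of-signal reporter transcription readout from GAL4-UAS units in transiently transfected HepG2 cells, 24 h exposure, 3 nM 6-alpha-fluorotestosterone co-present. Detection by RT-PCR with capillary electrophoresis fluorescence.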

The target in experiment [12] is chicken Estrogen Receptor (ESR1), ESR1 (gene 396099) (UniProt P06212). Kind of experiment: ATG_chERa_XSP1: Attagene TRANS-FACTORIAL Multi-Species (XSP1) HepG2 Assay for chicken Estrogen Receptor (ESR1) (AID 2283779). Summed up:
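Gain-of-signal reporter transcription, relative to DMSO, was scored in transiently transfected HepG2 cells after a 24 h dose. Fluorescence intensity of amplified, digested reporter cDNA fragments served as the endpoint.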

Each structure is given as a SMILES string. Records with an inconclusive call do not appear. Activity calls are given as the source filed them. The calls were made as follows, unless noted: active = hit-call score of the fitted dose curve at least 0.9, where 1 is the maximum; inconclusive = response in the unintended direction; inactive = score below 0.9.

Sequence of Luciferin 4-monooxygenase (Photinus pyralis) (P08659 whole entry, looked up): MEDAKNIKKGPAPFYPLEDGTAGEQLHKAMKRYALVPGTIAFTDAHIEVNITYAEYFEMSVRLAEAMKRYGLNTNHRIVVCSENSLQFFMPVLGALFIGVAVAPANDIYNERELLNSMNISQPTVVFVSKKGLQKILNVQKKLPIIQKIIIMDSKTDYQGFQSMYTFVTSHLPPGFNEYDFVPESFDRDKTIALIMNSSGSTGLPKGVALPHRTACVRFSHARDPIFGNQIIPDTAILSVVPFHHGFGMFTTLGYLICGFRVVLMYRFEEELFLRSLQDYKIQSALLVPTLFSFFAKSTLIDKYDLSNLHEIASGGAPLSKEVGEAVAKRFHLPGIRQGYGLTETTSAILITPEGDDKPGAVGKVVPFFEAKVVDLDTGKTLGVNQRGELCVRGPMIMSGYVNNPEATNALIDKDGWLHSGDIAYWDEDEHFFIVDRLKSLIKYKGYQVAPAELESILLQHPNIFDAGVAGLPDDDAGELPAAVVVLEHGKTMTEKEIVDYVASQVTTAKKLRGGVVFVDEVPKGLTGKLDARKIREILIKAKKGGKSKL
Sequence of chicken Estrogen Receptor (ESR1), ESR1 (gene 396099) (P06212 whole entry, looked up, the tested form may be a part): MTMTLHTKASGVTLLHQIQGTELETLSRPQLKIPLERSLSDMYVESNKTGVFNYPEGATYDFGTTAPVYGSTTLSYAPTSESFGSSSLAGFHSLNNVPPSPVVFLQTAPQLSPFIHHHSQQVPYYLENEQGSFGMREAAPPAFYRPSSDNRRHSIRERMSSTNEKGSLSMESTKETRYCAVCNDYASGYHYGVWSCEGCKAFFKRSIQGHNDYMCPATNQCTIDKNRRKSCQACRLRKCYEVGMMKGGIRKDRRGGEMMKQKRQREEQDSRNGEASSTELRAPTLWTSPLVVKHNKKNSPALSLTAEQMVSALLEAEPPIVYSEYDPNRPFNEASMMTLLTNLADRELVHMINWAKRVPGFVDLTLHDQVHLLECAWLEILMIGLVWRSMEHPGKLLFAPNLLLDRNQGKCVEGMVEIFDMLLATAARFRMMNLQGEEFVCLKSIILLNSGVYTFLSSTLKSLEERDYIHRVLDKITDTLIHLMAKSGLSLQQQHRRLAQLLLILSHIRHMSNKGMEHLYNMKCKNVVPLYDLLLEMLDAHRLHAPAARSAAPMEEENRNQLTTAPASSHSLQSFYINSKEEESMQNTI

Consider `O=c1c(-c2ccc(O)cc2)coc2cc(O)ccc12`, for which the compound was classed as inactive in experiment [1], in experiment [2], in experiment [4] and in experiment [5]. The AC50 in experiment [3] is 8.1 µM (active).

For `Cc1cc(C)c(O)c(C)c1`, the compound was called inactive in [2], in experiment [3], in [4] and in experiment [5].

Consider `CCc1ccc(CCOc2ccc(CC3SC(=O)NC3=O)cc2)nc1` (centres undefined), for which the outcome in [1] and in experiment [2] was inactive. The concentration at half-maximal activity (AC50) in [4] is 50 µM (active); in experiment [5] it was 26.5 µM (active).

In the case of `CCCOc1sc(C(=O)N2CCC(c3cc(CN)ccc3F)CC2)c(C)c1Br`, the result in experiment [2] was inactive.

As for `CCC(=C(c1ccc(O)cc1)c1ccc(OCCN(C)C)cc1)c1ccccc1`, the call in experiment [1], in experiment [2] and in [3] was inactive. Moreover, the AC50 was 6.23 µM (active) in [4] and 5.79 µM (active) in experiment [5].

On to `C[C@@H]1C[C@H]2[C@@H]3CCC4=CC(=O)C=C[C@]4(C)[C@@]3(F)[C@@H](O)C[C@]2(C)[C@@]1(O)C(=O)COP(=O)(O)O`, for which the result in experiment [1], in experiment [2] and in experiment [5] was inactive.

Consider `ClC1=C(Cl)C(Cl)(Cl)C(Cl)=C1Cl`, for which the outcome in experiment [2] was inactive. In addition, the AC50 in experiment [4] was 74.8 µM (active); in experiment [5], 68 µM (active).

In the case of `NC(=O)N1C(=O)C(C(=O)c2cc(Cl)cs2)c2cc(F)c(Cl)cc21` (centres undefined), in experiment [2], the AC50 was 2.88 µM (active). In addition, the outcome in [4] and in experiment [5] was inactive.

`CCCCC(CC)COC(=O)CCCCC(=O)OCC(CC)CCCC` (centres undefined): the compound was classed as inactive in [2], in experiment [4] and in experiment [5].

`CCC(C)(C)C1CCC(O)CC1` (centres undefined): the outcome in experiment [2], in [6], in [7], in experiment [9], in experiment [4] and in experiment [5] was inactive. In addition, the call in experiment [10], in experiment [11] and in experiment [12] was inactive. The AC50 in [8] is 10 µM (active).

Turning to `CCCCC(CC)COC(=O)CCCCC(=O)OCc1ccccc1` (centres undefined), the call in experiment [2], in experiment [4] and in experiment [5] was inactive.

For `Cc1oc(-c2ccccc2)nc1CCOc1ccc(C[C@H](Nc2ccccc2C(=O)c2ccccc2)C(=O)O)cc1`, the AC50 was 33.2 µM (active) in experiment [2], 14 µM (active) in experiment [4] and 14.4 µM (active) in experiment [5]. Further, the call in experiment [3], in [10] and in [12] was inactive.

As for `COCC(C)OCC(C)O` (centres undefined), the result in experiment [2] and in experiment [4] was inactive.

For the compound `O=C(/C=C/c1ccc(O)cc1)CC(=O)/C=C/c1ccc(O)cc1`, the AC50 in experiment [4] was 62.8 µM (active); in [5] it was 28.4 µM (active).

With `CC(O)C(=O)O` (centres undefined), the outcome in experiment [4] was inactive.

Turning to `O=C(OCCOCCOC(=O)c1ccccc1)c1ccccc1`, the compound was called inactive in experiment [2], in [4] and in experiment [5].

`CCCCCCC(=O)O`: the outcome in experiment [2] and in experiment [5] was inactive.

Regarding `CCCCCCCCOC(=O)CCCCCCCCC(=O)OCCCCCCCC`, the call in [2], in experiment [4] and in experiment [5] was inactive.

Regarding `CCCCCCCC(=O)O`, the outcome in [2], in experiment [4] and in experiment [5] was inactive.

Consider `OC1CCCCC1`, for which the call in [2], in experiment [4] and in experiment [5] was inactive.

For `CC(C)(C)CC(C)(C)c1ccc(O)c(-n2nc3ccccc3n2)c1`, in experiment [2], the call was inactive. The AC50 was 90.1 µM (active) in experiment [4] and 82.8 µM (active) in experiment [5].

As for `OCCC(F)(F)C(F)(F)C(F)(F)C(F)(F)C(F)(F)C(F)(F)C(F)(F)C(F)(F)F`, the call in [2], in experiment [4] and in [5] was inactive.

`c1ccc2c(c1)ccc1ccccc12`: the call in [2] was inactive. Moreover, the AC50 in [4] and in experiment [5] was 50 µM (active) each time.

For the compound `Cc1ccc(S(=O)(=O)O)c(C)c1`, the compound was called inactive in experiment [4] and in experiment [5].

As for `OC1CCC(C2CCCCC2)CC1` (centres undefined), in [2], the result was inactive. In addition, the AC50 is 81.3 µM (active) in [4] and 50 µM (active) in experiment [5].

Take `COCC(C)O` (centres undefined): the compound was classed as inactive in [2], in experiment [4] and in experiment [5].

`CCOC(=O)CC(O)(CC(=O)OCC)C(=O)OCC`: the result in [2], in experiment [4] and in experiment [5] was inactive.

For `CCCCCCCCCCCCCC[N+](C)(C)C`, in experiment [3], the result was inactive. For the same compound, the AC50 in [4] is 4.73 µM (active); in experiment [5] it was 6.52 µM (active).

With `CC(=O)NC1(c2cccc(F)c2)CCN(CC[C@@]2(c3ccc(Cl)c(Cl)c3)CN(c3ccccc3)C(=O)CO2)CC1`, the outcome in experiment [2] was inactive. The AC50 in experiment [4] and in [5] was 41.5 µM (active) throughout.

For `CC(C)CCCCCCOC(=O)CCCCC(=O)OCCCCCCC(C)C`, the outcome in experiment [2], in experiment [4] and in experiment [5] was inactive.

In the case of `CC(=O)CC(C)(C)O`, the compound was classed as inactive in [2], in [4] and in [5].

In the case of `CCCCOCCO`, the compound was classed as inactive in experiment [2], in [4] and in experiment [5].

Take `OCCC(F)(F)C(F)(F)C(F)(F)C(F)(F)C(F)(F)C(F)(F)F`: the compound was called inactive in [2] and in [4].

On to `N#C[C@@H]1CC(F)(F)CN1C(=O)CNC1CC2CCC(C1)N2c1ncccn1` (some centres undefined), for which the compound was called inactive in [2], in [3] and in experiment [5].

Regarding `COc1cc(CCC(=O)CC(=O)CCc2ccc(O)c(OC)c2)ccc1O`, the figures for the AC50 in experiment [4] and in experiment [5] were 68.5 µM (active) and 61.8 µM (active), respectively.

For the compound `Oc1cc2ccccc2c2ccccc12`, the AC50 in experiment [2] is 31.4 µM (active); in experiment [3] it was 30.1 µM (active); in experiment [4], 18.1 µM (active); in experiment [5], 10.7 µM (active).

`C=C(C)C(=O)OCCC(F)(F)C(F)(F)C(F)(F)C(F)(F)C(F)(F)C(F)(F)F`: the call in experiment [2], in [4] and in experiment [5] was inactive.

Take `CC(O)CO` (centres undefined): the compound was classed as inactive in experiment [2] and in [4]. The AC50 in experiment [5] was 11.9 µM (active).

For the compound `CC[C@H](C)[C@@H](C(=O)O)n1sc2ccccc2c1=O`, the compound was called inactive in experiment [2] and in experiment [5].

`O=C1OC2(c3ccccc31)c1cc(Br)c(O)c(Br)c1Oc1c2cc(Br)c(O)c1Br`: in experiment [4], the compound was called inactive.
